Screening results deposited in PubChem BioAssay by Fisher Drug Discovery Resource Center.
hcGAS lum = inhibitors of human cGAS. Q8N884. recombinant h-cGAS, ATP depletion, Kinase-Glo luminescence. inhibition, % at 12.5 µM. actives 0.081% (n = 290,000). AID 1259398;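 also: 0% = vehicle reaction and 100% = reaction without DNA for no activity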
mcGAS inh = inhibitors of mouse cGAS | inhibition, % at 12.5 µM | actives 0.15% (n = 160,000) | Q8C6L5 | recombinant cGAS, Kinase-Glo ATP depletion luminescence;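 also: 0% = negative control wells and 100% = reference inhibitor with no enzyme activity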
Target sequence (Q8C6L5 whole entry, looked up): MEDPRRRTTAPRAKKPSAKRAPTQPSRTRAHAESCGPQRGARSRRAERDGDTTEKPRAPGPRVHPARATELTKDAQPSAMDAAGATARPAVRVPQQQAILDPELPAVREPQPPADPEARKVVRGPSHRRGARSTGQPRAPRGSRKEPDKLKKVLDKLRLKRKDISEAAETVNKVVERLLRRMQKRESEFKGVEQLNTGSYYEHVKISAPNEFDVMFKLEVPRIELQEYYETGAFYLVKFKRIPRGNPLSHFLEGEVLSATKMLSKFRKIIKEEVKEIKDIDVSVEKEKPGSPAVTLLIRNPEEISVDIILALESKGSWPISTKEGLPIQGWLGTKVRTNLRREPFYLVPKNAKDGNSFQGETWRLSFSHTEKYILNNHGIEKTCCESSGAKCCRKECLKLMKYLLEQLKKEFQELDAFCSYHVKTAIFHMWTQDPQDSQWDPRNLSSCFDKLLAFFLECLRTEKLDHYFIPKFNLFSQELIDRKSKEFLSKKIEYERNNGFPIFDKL
NPYLR7 ag = mosquito NPYLR7 agonism; HEK293T NPYLR7/Galpha15, GCaMP6s calcium fluorescence; activation, % at 10 µM; actives 0.15% (n = 270,000); AID 1259423; in the data active = activation above about 40%;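 also: 0% = vehicle and 100% = reference agonist at the receptor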
Starred values were filed as active, the others as inactive; ! = not confirmed by another sample. Sampled rows, rich in hits. Any-hit rate of the full collection: about 0.28%. Rule as the data show it, unless noted: active = inhibition above about 40%; inactive = the rest.

For CCCCCCCC(=O)N(CCCOCC)CC(=O)c1c(C)c(C(=O)OCC)n(CC)c1C the results were hcGAS lum -1, mcGAS inh -3 and NPYLR7 ag -8.
Screening O=C(c1nccc2ccccc12)N1CCN(CC2CCCC2)CC1 returned hcGAS lum -4 and NPYLR7 ag 126*.
O=C(O)C1Nc2ccc(Br)cc2C2C=CCC12 (stereo unspecified) was read as hcGAS lum 39, mcGAS inh 85* and NPYLR7 ag 1.
For Cc1ccnc(SCc2cc(=O)c(OC(=O)COc3ccc(F)cc3)co2)n1 the results were hcGAS lum 1, mcGAS inh -1 and NPYLR7 ag -16.
`CN(C)Cc1c2ccccc2cc2ccccc12` gave hcGAS lum 1 and NPYLR7 ag 2.
Screening Cc1c(Cl)cccc1NC(=O)C(C#N)C(=O)COc1ccc(F)cc1 (stereo unspecified) returned hcGAS lum -3, mcGAS inh -15 and NPYLR7 ag 22.
For COC(=O)c1ccc(/C=C2/SC(=S)N(C(C(=O)O)C(C)C)C2=O)cc1 (stereo unspecified) the results were hcGAS lum -3, mcGAS inh -7 and NPYLR7 ag -2.
`COc1ccc(CCN2COc3ccc4c(c3C2)O/C(=C\c2ccncc2)C4=O)cc1` gave hcGAS lum 0, mcGAS inh 12 and NPYLR7 ag 39.
O=C(c1ccc([N+](=O)[O-])cc1)N1CCCc2ccccc21 was read as hcGAS lum -6 and NPYLR7 ag 4.
COc1ccccc1C1CC(c2cccc(F)c2)=NN1C(=O)CN1CCC2(CC1)OCCO2 (stereo unspecified) was read as hcGAS lum -4, mcGAS inh -4 and NPYLR7 ag 2.
`COc1ccc2[nH]c(C(=O)N3CCCC(N(C)C)CC3)cc2c1` (stereo unspecified) gave hcGAS lum -11 and NPYLR7 ag 5.
Screening O=c1c(-c2ccccc2)coc2cc(O)cc(O)c12 returned hcGAS lum 70* and NPYLR7 ag -11.
For Nc1c2c(nc3ccccc13)CCCC2 the results were hcGAS lum -2, mcGAS inh -3 and NPYLR7 ag -5.
Screening COc1ccc(C(=O)NNC(=O)C(NS(=O)(=O)c2cccs2)C(C)C)cc1 (stereo unspecified) returned hcGAS lum -7, mcGAS inh -8 and NPYLR7 ag 1.
`Oc1cc(O)c2c(c1)O[C@H](c1ccc(O)c(O)c1)[C@H](O)C2` gave hcGAS lum 19 and NPYLR7 ag -19.
`N#Cc1ccccc1NC(=O)c1n[nH]c([N+](=O)[O-])c1Br` gave hcGAS lum 44* and NPYLR7 ag -3.
Screening O=c1[nH]c2c(Br)c(Br)c(Br)cc2o1 returned hcGAS lum 35, mcGAS inh 66* and NPYLR7 ag 12.
Screening COc1cccc(CN(Cc2ccc(F)cc2)CC(O)COc2ccccc2)c1 (stereo unspecified) returned hcGAS lum -4, mcGAS inh 76* and NPYLR7 ag 39.
Screening Cc1ncc(CNC(=O)N2CCC(C(C)C)CC2)s1 returned hcGAS lum -4 and NPYLR7 ag 2.
`COc1ccc(C(=O)COc2ccc(-c3noc(C(C)C)n3)cc2)cc1` gave hcGAS lum active and NPYLR7 ag 7.
`Cc1ccc(C2=NN(C(=O)CN3CCN(C)CC3)C(c3ccccc3Cl)C2)cc1` (stereo unspecified) gave hcGAS lum 1, mcGAS inh 0 and NPYLR7 ag 45*.
c1ccc(-n2c(SCc3cc(-c4ccco4)on3)nnc2C2CC2)cc1 was read as hcGAS lum -4 and NPYLR7 ag 3.
CC1CCN(C(=O)c2ccc([N+](=O)[O-])cc2)CC1 was read as hcGAS lum -1 and NPYLR7 ag 2.
For Cc1[nH]nc(-c2ccc(OCCN3CCOCC3)cc2O)c1-c1ccc(Br)cc1 the results were hcGAS lum -1, mcGAS inh -7 and NPYLR7 ag 1.
For O=C(NN=Cc1ccccc1C(F)(F)F)c1cnccn1 the results were hcGAS lum 1, mcGAS inh 55* and NPYLR7 ag -5.
CCOc1ccsc1C(=O)N1CCc2c(cccc2C(=O)OC)C1 was read as hcGAS lum -2 and NPYLR7 ag 6.
Screening COc1ccc(C(=O)C=Cc2cc(OC)c(O)c(OC)c2)cc1F returned hcGAS lum -4, mcGAS inh 5 and NPYLR7 ag 64*.
Screening CCn1cc(-c2c(-c3ccccc3)ncn2C(C)c2cnn(C)c2)c(C)n1 (stereo unspecified) returned hcGAS lum 0, mcGAS inh -14 and NPYLR7 ag 25.
For Cc1cccc(-c2cnc(C)nc2C2CCCN(C(=O)c3ccc(N4CCCC4)cc3)C2)c1 (stereo unspecified) the results were hcGAS lum -12, mcGAS inh -13 and NPYLR7 ag 15.
Screening Brc1ccsc1/C=C/c1cccs1 returned hcGAS lum -9 and NPYLR7 ag -4.
Cc1ccc(N2C(=O)NC(=O)/C(=C\c3cccs3)C2=O)cc1 was read as hcGAS lum -4, mcGAS inh -7 and NPYLR7 ag 65*.
CC(NC(=O)CN1CSCC1=O)C12CC3CC(CC(C3)C1)C2 (stereo unspecified) was read as hcGAS lum -3, mcGAS inh -5 and NPYLR7 ag 1.
Screening COc1cccc(-n2cc(CN(C)Cc3cc(-c4ccccc4)no3)cn2)c1 returned hcGAS lum -7 and NPYLR7 ag 4.
CC(C)N1C(=O)C(=Cc2ccc(O)cc2)SC1=S was read as hcGAS lum -8, mcGAS inh -8 and NPYLR7 ag 5.
For O=C1CCCCCN1CP(=O)(O)CN1CCCCC1 the results were hcGAS lum -8 and mcGAS inh -4.
CCC(CC)C(=O)Nc1c(C)n(C)n(-c2ccccc2)c1=O was read as hcGAS lum -5, mcGAS inh -5 and NPYLR7 ag -1.
Screening Nc1ccc(Oc2ccc([N+](=O)[O-])cc2)cc1 returned hcGAS lum 1 and NPYLR7 ag -11.
`O=c1nc2sc3[nH]c(=O)sc3cc-2s1` gave hcGAS lum 6, mcGAS inh 46* and NPYLR7 ag 244*.
For NC(=O)n1c(O)c(C(=O)c2cccs2)c2cc(Cl)ccc21 the results were hcGAS lum 67* and NPYLR7 ag -3.
Screening N#CC(=CC1C(=O)N(c2c(Cl)cccc2Cl)c2ccccc21)C(N)=NCc1ccccc1 (stereo unspecified) returned hcGAS lum -4 and NPYLR7 ag -11.
Screening COCc1c(Br)c(C)nc(OCC(=O)N/N=C\c2cc(Br)c(OC)c(Br)c2)c1C#N returned hcGAS lum -5, mcGAS inh -4 and NPYLR7 ag 11.
Screening Cc1cc(O)c(CN2CCN(C)CC2)c2c1C(=O)/C(=C/c1cc3cc(Br)ccc3o1)O2 returned hcGAS lum -9, mcGAS inh -7 and NPYLR7 ag 4.
CCN1CCN(Cc2c(O)cc(C)c3c2O/C(=C\c2ccco2)C3=O)CC1 was read as hcGAS lum -1, mcGAS inh -6 and NPYLR7 ag 65*.
Screening COc1cc(C(=O)C=Cc2ccc(C#N)cc2)ccc1O returned hcGAS lum -10, mcGAS inh 64* and NPYLR7 ag 1.
O=C1N=c2ccc(F)cc2=C1c1sc(=S)[nH]c1O was read as hcGAS lum 15, mcGAS inh 100* and NPYLR7 ag -1.
For N#CC1C(=N)Oc2cc(O)ccc2C1c1ccccc1I (stereo unspecified) the results were hcGAS lum 4, mcGAS inh 2 and NPYLR7 ag 82*.
`C=CCNC(=O)NC1CCN(c2ccccc2C(=O)NCCOC)CC1` gave hcGAS lum -5, mcGAS inh -5 and NPYLR7 ag -1.
